Screening data from PubChem.
The sample as a whole holds a higher share of hits than the screen did.
KDM5B inh = Primary screen for KDM5B Histone Demethylases FDH-coupled qHTS. Lysine-specific demethylase 5B (Homo sapiens), Q9UGL1. Potency, µM (highest dose often 57.7 µM), actives largely listed as inhibitors. AID 1347165, 2019. KDM5B demethylase, FDH-coupled NADH fluorescence (FDH is formaldehyde dehydrogenase). 220,000 compounds, 2.6% hits; active = well fitted inhibition curve with a large enough effect; also: 0% is about no effect; nearly all actives have a fitted effect of over 70% in size
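Coupled FDH/NAD⁺ fluorescence readout. KDM5BΔAP 200 nM final; compound titration, 10 min RT preincubation; substrate mix 12.5 µM H3K4me3, 25 µM 2-OG, 50 µM Fe(II), 100 µM ascorbate, 0.25 mM NAD⁺, 0.25 U/mL FDH; ΔRFU over 30 min.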
The depositor's hits bear a star; i = inactive. Potency is read from the fitted curve at half-maximal effect.

SMILES	KDM5B inh
COc1ccc2oc(=O)cc(CN3CCN(C(=O)c4ccc(OC)c(OC)c4)CC3)c2c1	i
Cn1cc(CC(=O)N2CCCc3ncc(C(=O)Nc4cccc(F)c4)cc32)c2ccccc21	32µM*
CNC(=O)[C@@H]1CN(Cc2cccc(Cl)c2F)C[C@H]1CO	i
CC(C)NC(=O)N[C@H]1CCN2C(=O)c3cc(-c4ccccc4F)ccc3NC(=O)[C@@H]2C1	i
Cc1nn(-c2ccc(C(C)(C)C)cc2)c(C)c1[C@@H]1C=C[C@@H](NC(=O)NCc2ccccc2)C1	32µM*
COc1cccc(-c2ncc3c(n2)OCCN(Cc2ccccc2)C3=O)c1	35µM*
COc1cccc(-c2nc3ccccc3c(C)c2C#N)c1	i
CN(c1cc(=O)c2ccnc(-c3cncnc3)c2o1)C1CCOCC1	i
COc1cccc(-c2nc(SCC(=O)NC3CCCC3)c(-c3ccc(C)cc3)[nH]2)c1	i
c1cncc(Nc2cc3c(cn2)CN(Cc2cccs2)CCN3)c1	i
Cc1cccc(-c2nc(C3CC(=O)N(c4ccc(Cl)cc4)C3)no2)c1 (stereo not given)	i
CC(C)CCNC(=O)C1(C)Cn2nc(C(=O)NCCN3CCCCCC3)cc2C(=O)N1C (stereo not given)	i
Cc1cc(C)c(C(=O)Cn2nc(C(=O)O)c3ccccc3c2=O)c(C)c1	i
COc1ccc(-c2nc(CN3CCS(=O)(=O)CC3)c(C)o2)c(OC)c1C	i
COc1ccc(CCc2nc3nccc(-c4ccc(OC)cc4)n3n2)cc1	25µM*
O=C(C1CCCCC1)N1CCC(Cc2ccccc2)(C(=O)O)CC1	i
COc1ccccc1-c1cnc(Nc2cncnc2)c2c1CCO2	i
COc1ccc(CCNC(=O)c2ccc(Cn3c(=O)c4ccccc4n(Cc4cccc(F)c4)c3=O)cc2)cc1OC	i
Cc1ccccc1NC(=O)c1cnc2c(c1)N(C(=O)CCc1ccccc1)CCC2	i
O=C(NC1CCCCC1)/C(=C/c1ccco1)c1ccccc1	i
CC1=C[C@@H](CN2CCN(c3ccccn3)CC2)[C@H](C(C)C)C[C@H]1Cc1nnc(-c2ccccc2)o1	28µM*
O=C(NCCc1ccc(Cl)cc1)c1cccc(Nc2ncc(-c3ccc(F)cc3)cn2)c1	i
CCN(CC)CC[C@H]1CN(C(=O)C2CCC2)CC[C@H]1CC(=O)O	i
COCCN1CC2(CCC1=O)CCN(c1nc(C(C)C)ccc1C#N)CC2	28µM*
Cc1ccccc1-n1nc(C)c(CCC(=O)NCC(C)C)c1Oc1cccc(F)c1	22µM*
SMILES	KDM5B inh
CC(C)C[C@@H]1N[C@H](C(=O)NCc2ccccc2)Cc2cn(Cc3cccnc3)c3cccc1c23	i
Cc1ccc(-c2nc(CC(=O)Nc3ccc4c(c3)C(=O)N3CCC[C@H]3C(=O)N4)cs2)cc1	i
O=[S+]([O-])(c1ccc(Br)cc1)c1nnn2c1nc(NC1CCCC1)c1ccccc12	i
Cc1ccc(Cl)c(C(=O)N2CCC(=O)N(CC3CC3)C(C(C)C)C2)c1 (stereo not given)	i
O=C(NCc1nnc2cc(-c3nc(C4CC4)no3)ccn12)c1nccc2ccccc12	28µM*
O=c1ncn(Cc2ccccc2)c2ccc(-c3cccnc3)nc12	i
Fc1ccc(-c2cnc3n2C[C@H](CN(Cc2ccccc2)Cc2ccccc2)OC3)cc1	i
COc1ccc(-c2nc(C(C)C)nc3c2CCN(C(=O)c2ccccc2C)CC3)cc1	i
COc1cc(-c2onc(C)c2C(=O)NCCCCc2ccccc2)cc(OC)c1OC	25µM*
Cc1noc(C)c1CCCNC(=O)c1ccc(N2CCN(CC3CC3)CC2)nc1	28µM*
CN1CCN(Cc2nc(C3(O)CCNCC3)cs2)CC1	i
Cc1cc2c(cc1S(=O)(=O)N1CCC(C(=O)N3CCc4ccccc43)CC1)OC(C)C(=O)N2 (stereo not given)	i
CCOC(=O)C[C@@H]1C[C@@H](C(C)C)[C@H](CNC(=O)C2CC2)C=C1C	i
COc1ccc(CN2CCOc3nc(-c4ccc(O)c(F)c4)ncc3C2=O)cc1	32µM*
COc1ccc(/C=C/C(=O)c2ccc(C(=O)O)s2)c(OC)c1	i
O=C(CSc1nc2cc([N+](=O)[O-])ccc2o1)NCc1ccc(F)cc1	i
CC(CNC(=O)c1csc(-c2ccsc2)n1)c1ccccc1 (stereo not given)	i
COc1cc(C2CC(=O)Nc3c2c(C)nn3-c2nncc(-c3ccc(C)cc3)n2)cc(OC)c1O (stereo not given)	i
CC(C)CN1CCC[C@H]1c1nc(-c2ccnc(NS(C)(=O)=O)c2)no1	35µM*
Clc1cccnc1SCc1cc(Cl)c2c(c1)OCCO2	i
COc1ccccc1-c1cc2c(ccn2C)c(C(=O)NCCN2CCNC2=O)n1	i
COCCNC(=O)CN(C)C(=O)c1cc(-c2ccc(Cl)cc2)nc2ccccc12	i
COc1ccc(CCNC(=O)Cc2c(C)c3ccc(OC(C)=O)c(OC(C)=O)c3oc2=O)cc1	i
O=C(O)CCC(=O)N1Cc2ccccc2CC2(CCCCN2Cc2ccccc2)C1 (stereo not given)	i
CN(C)S(=O)(=O)N1CC[C@H]2C(=O)NCCCCCCN(Cc3ccncc3)[C@@H]2C1	i
N#Cc1c2n(c(=O)n(CCOc3ccccc3F)c1=O)CCC2	i
